Our source for the growth values is PubChem BioAssay (NCI).

About 83,000 compounds went through this panel and 20% of them were active in at least one assay; those are over-represented in the sample as a whole.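 Testing used 96-well plates and a 48-hour single-concentration exposure. Example: -40 means 40% of the starting cells died.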 A number with no mark means an inactive call. Calls of active or inactive are those of the source. Rule for the calls: active = growth percent below 10; inactive = the rest.

What all share (experiment): NCI-60 one-dose screen, 48 h (100 = growth as untreated, 0 = no growth, -100 = all killed)
One assay deals with SK-MEL-2 melanoma. The note with it: 10 µM unless noted.
A further assay has as its system EKVX NSCLC. The note with it: 10 µM unless noted.
The subject of the next assay is SN12C renal. The following applies: 10 µM unless noted.
For another assay, the system named is TK-10 renal. The following applies: 10 µM unless noted.
A further assay concerns A498 renal. The note with it: 10 µM unless noted.
The next assay deals with CCRF-CEM leukemia. The note with it: 10 µM unless noted.
A further assay relates to MOLT-4 leukemia. The following applies: 10 µM unless noted.
A further assay concerns SR leukemia. The note with it: 10 µM unless noted.
Another assay concerns RPMI-8226 leukemia. The note with it: 10 µM unless noted.
Another assay deals with OVCAR-8 ovarian. The note with it: 10 µM unless noted.
The subject of a further assay is OVCAR-5 ovarian. The note with it: 10 µM unless noted.
The subject of another assay is OVCAR-4 ovarian. The note with it: 10 µM unless noted.
For another assay, the system named is SK-OV-3 ovarian. The note with it: 10 µM unless noted.
The subject of another assay is IGROV1 ovarian. The following applies: 10 µM unless noted.
In the next assay the test system is OVCAR-3 ovarian. The following applies: 10 µM unless noted.
The test system of a further assay is HS 578T breast. The following applies: 10 µM unless noted.
For a further assay, the system named is NCI/ADR-RES ovarian. The note with it: 10 µM unless noted.
The subject of a further assay is ACHN renal. The following applies: 10 µM unless noted.
In a further assay the test system is CAKI-1 renal. The note with it: 10 µM.

Turning to `COC(=O)c1ccc(NC(N)=NCC(C)(C)COc2ccc(C(F)(F)F)cc2)nc1`, the growth is 79.9% with SK-MEL-2 melanoma; 45.5% in the assay with EKVX NSCLC; 51.3% in the assay on SN12C renal; 53.9% in the assay on TK-10 renal; 74.2% with A498 renal; 15.7% in the assay on CCRF-CEM leukemia. In addition, the growth with MOLT-4 leukemia was 9.32% (active); with SR leukemia it was -32.3% (active); in the assay with RPMI-8226 leukemia it was 10.9%; in the assay on OVCAR-8 ovarian, 52.2%; in the assay with OVCAR-5 ovarian, 72%; with OVCAR-4 ovarian, 40.6%. For the same compound, the growth in the assay on SK-OV-3 ovarian was 106%; with IGROV1 ovarian, 21.3%; with OVCAR-3 ovarian, 50%; in the assay with HS 578T breast, 86.3%; with NCI/ADR-RES ovarian, 44.6%.

In the case of `COc1ccccc1N1CCN(CCCOc2ccc(OCCCN3CCN(c4ccccc4OC)CC3)c(C(=O)c3cc(OC)c(OC)c(OC)c3)c2)CC1`, the growth was 97.2% in the assay on SK-MEL-2 melanoma; 88.8% in the assay with EKVX NSCLC; 110% in the assay with SN12C renal; 123% in the assay on TK-10 renal; 157% in the assay on ACHN renal; 122% in the assay with A498 renal. Also, the growth was 98.1% with MOLT-4 leukemia; 99.7% in the assay with SR leukemia; 155% in the assay on RPMI-8226 leukemia; 105% in the assay with OVCAR-8 ovarian; 109% with OVCAR-5 ovarian; 109% with OVCAR-4 ovarian. For the same compound, the growth in the assay with SK-OV-3 ovarian is 100%; with IGROV1 ovarian, 122%; in the assay with HS 578T breast, 106%; with NCI/ADR-RES ovarian, 105%.

For `CCN(CC)CCNc1ccc([N+](=O)[O-])c2sc3cc(Cl)ccc3c(=O)c12`, the growth in the assay with SK-MEL-2 melanoma was 82.1%; in the assay with EKVX NSCLC, 78.9%; in the assay with SN12C renal it was -19.3% (active); in the assay with TK-10 renal, 66.9%; in the assay with A498 renal, 73.5%; in the assay on CCRF-CEM leukemia it was 12.9%. The growth was 29% with MOLT-4 leukemia; 9.3% (active) with SR leukemia; 3.51% (active) in the assay with RPMI-8226 leukemia; 3.32% (active) in the assay on OVCAR-8 ovarian; 38.7% in the assay on OVCAR-5 ovarian; -37.6% (active) with OVCAR-4 ovarian. Moreover, the growth was 86.3% with SK-OV-3 ovarian; 15.1% in the assay on IGROV1 ovarian; 71.5% in the assay with OVCAR-3 ovarian; 80.2% in the assay with HS 578T breast; 33.9% in the assay with NCI/ADR-RES ovarian.

As to `Cc1c(F)cccc1NC(=O)c1sc2nc3c(cc2c1N)CCCCC3`, the growth in the assay with SK-MEL-2 melanoma is 40.7%; in the assay on EKVX NSCLC, 64.7%; with SN12C renal, 84.6%; with TK-10 renal it was 85.3%; in the assay on A498 renal it was 33.7%; in the assay on CCRF-CEM leukemia, 23.6%. In addition, the growth in the assay on MOLT-4 leukemia was 30.7%; in the assay with SR leukemia, 16.8%; with RPMI-8226 leukemia, 35.3%; with OVCAR-8 ovarian it was 80.3%; with OVCAR-5 ovarian it was 90.1%; with OVCAR-4 ovarian it was 75.6%. The growth in the assay with SK-OV-3 ovarian was 66.2%; in the assay with IGROV1 ovarian, 53.7%; in the assay with OVCAR-3 ovarian, 34.6%; with HS 578T breast, 54.3%; in the assay on NCI/ADR-RES ovarian, 43.9%.

For `O=C(O)c1ccc(-n2cc(/C=N/Nc3ccccc3F)c(-c3ccc(O)cc3)n2)cc1`, the growth in the assay with SK-MEL-2 melanoma is 91.5%; with EKVX NSCLC it was 69.9%; in the assay with SN12C renal, 103%; in the assay on TK-10 renal, 102%; in the assay with A498 renal, 72.5%; in the assay on CCRF-CEM leukemia, 41.5%. Further, the growth was 39.1% with MOLT-4 leukemia; 73.6% with SR leukemia; 59.1% in the assay on RPMI-8226 leukemia; 88.4% in the assay with OVCAR-8 ovarian; 80.9% with OVCAR-5 ovarian; 94.8% in the assay on OVCAR-4 ovarian. Further, the growth in the assay with SK-OV-3 ovarian was 102%; with IGROV1 ovarian, 81%; in the assay with OVCAR-3 ovarian, 82.7%; in the assay on HS 578T breast, 92.4%; in the assay on NCI/ADR-RES ovarian it was 80%.

For `CC(=O)CC/C=C(\C)[C@H](O)[C@H](C)C(=O)O[C@H]1C[C@H](C)C=C2C=C[C@@]3(C)O[C@@H](O)CC(=O)[C@]3(C)[C@H]21`, the growth with SK-MEL-2 melanoma is -59.7% (active); with EKVX NSCLC, -28.8% (active); with SN12C renal, -11.5% (active); with TK-10 renal, -27.4% (active); with A498 renal it was -66.2% (active); in the assay on CCRF-CEM leukemia it was 4.28% (active). Moreover, the growth in the assay with MOLT-4 leukemia was -7.91% (active); in the assay on SR leukemia, 0.335% (active); in the assay with RPMI-8226 leukemia it was -18.5% (active); in the assay with OVCAR-8 ovarian, -14.7% (active); with OVCAR-5 ovarian, -10% (active); in the assay on OVCAR-4 ovarian, -21.9% (active). Moreover, the growth was -25.5% (active) in the assay on SK-OV-3 ovarian; -17.7% (active) with IGROV1 ovarian; -46.4% (active) with OVCAR-3 ovarian; -10.1% (active) with HS 578T breast; 0.0427% (active) in the assay with NCI/ADR-RES ovarian.

In the case of `CC(C)(C)NC(C1=CC(C)(C)c2ccccc2C1=O)c1ccccc1` (stereo not given), the growth with SK-MEL-2 melanoma is -65.1% (active); in the assay with EKVX NSCLC, -1.1% (active); in the assay on SN12C renal, -14.3% (active); in the assay on TK-10 renal, -6.87% (active); in the assay with ACHN renal it was -10.5% (active); in the assay with A498 renal, 45.1%. Besides, the growth with CCRF-CEM leukemia was -5.2% (active); with MOLT-4 leukemia, -47.4% (active); with RPMI-8226 leukemia it was -44.9% (active); in the assay with OVCAR-8 ovarian, -47.9% (active); with OVCAR-5 ovarian, -75% (active); in the assay with OVCAR-4 ovarian, -52.9% (active). The growth in the assay with SK-OV-3 ovarian was 29.2%; in the assay with OVCAR-3 ovarian it was -92.5% (active); in the assay on HS 578T breast it was 46.4%; in the assay on NCI/ADR-RES ovarian, -43.3% (active).

`O=C(/C=C/c1ccco1)c1cccc(Nc2nc(Nc3ccccc3)nc(Nc3ccccc3)n2)c1`: the growth with SK-MEL-2 melanoma was 83.9%; in the assay on EKVX NSCLC, 77.8%; with SN12C renal it was 98.6%; in the assay on TK-10 renal it was 141%; in the assay on ACHN renal it was 95.5%; in the assay with CAKI-1 renal it was 92.8%. Besides, the growth in the assay on A498 renal is -34.7% (active); in the assay with CCRF-CEM leukemia it was 56.4%; in the assay on MOLT-4 leukemia, 61.7%; with RPMI-8226 leukemia, 38.8%; with OVCAR-8 ovarian it was 49.5%; in the assay with OVCAR-5 ovarian, 83.6%. For the same compound, the growth in the assay on OVCAR-4 ovarian was 62.1%; in the assay with SK-OV-3 ovarian it was 90.5%; in the assay on OVCAR-3 ovarian, 61.8%; in the assay on HS 578T breast, 92%; with NCI/ADR-RES ovarian it was 75.5%.

On to `Nc1ncnc2c1ccn2-c1cccc(NC(=O)c2cccc(C(F)(F)F)c2)c1`, for which the growth with SK-MEL-2 melanoma was 80.6%; with EKVX NSCLC, 66.6%; in the assay on SN12C renal, 88.4%; in the assay with ACHN renal, 64.1%; in the assay with CAKI-1 renal it was 69.7%; in the assay with A498 renal it was 82.9%. Besides, the growth with CCRF-CEM leukemia is 51.3%; with MOLT-4 leukemia it was 52.3%; in the assay on SR leukemia, 54.6%; in the assay with OVCAR-8 ovarian it was 78%; in the assay with OVCAR-5 ovarian, 81.4%; in the assay on OVCAR-4 ovarian, 68.7%. For the same compound, the growth in the assay with SK-OV-3 ovarian was 93.3%; with IGROV1 ovarian, 87.5%; in the assay with OVCAR-3 ovarian it was 80%; in the assay on NCI/ADR-RES ovarian, 78.4%.
